Structures can show the parent of a compound that is named as a salt.

This experiment has as its system Saccharomyces cerevisiae. In words: fraction of cells in G1 phase (DNA content, flow cytometry); higher = more cells with unreplicated DNA (G1 delay). Conditions: temperature: 30 C; YPD; JTY2953 pdr5 snq2 (sensitized); drug added to: cultures diluted from stationary phase; 6-7 h. Summed up:
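Yeast (S. cerevisiae) in YPD at 30°C was treated with library drugs, and cells were then fixed in ethanol, stained with SYTOX Green and counted by flow cytometry over 10,000 events. Sensitized JTY2953 diluted 1∶200 from an overnight culture got a final 20 µg/ml and was fixed 6–7 h later; other runs dosed dividing JTY2953 (fixed at 6 h) or BY4741 (fixed at 4.33 h). G1 fraction means the Dean-Jett-Fox G1 peak area relative to the G1 and G2/M areas together.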
In the case of `COc1ccc2c3c1O[C@H]1C[C@@H](O)C=C[C@@]31CCN(C)C2` [Galanthamine HBr] (69.5987 µM), the “fraction of cells in G1 phase” value came out at 0.538.

On to `COc1ccc2[nH]cc(CCNC(C)=O)c2c1` [Melatonin] (86.1012 µM), for which the “fraction of cells in G1 phase” value was determined as 0.529.

`CCOc1ccccc1OCCN[C@H](C)Cc1ccc(OC)c(S(N)(=O)=O)c1` [Tamsulosin HCl] (48.9571 µM): the “fraction of cells in G1 phase” value is 0.507.

As for `CC(C)(C)[C@]1(O)CCN2C[C@H]3c4ccccc4CCc4cccc(c43)[C@@H]2C1` [Butaclamol (+)] (55.3201 µM), the “fraction of cells in G1 phase” value is 0.535.

Consider `Nc1ccn([C@@H]2O[C@H](CO)[C@@H](O)C2(F)F)c(=O)n1` [Gemcitabine HCl] (75.9871 µM), for which the “fraction of cells in G1 phase” value worked out at 0.49.

For `CCn1cc(C(=O)O)c(=O)c2cc(F)c(N3CCNCC3)cc21` [Norfloxacin] (62.6295 µM), the “fraction of cells in G1 phase” value is 0.455.

Regarding `NC[C@H]1O[C@H](O[C@H]2[C@H](O)[C@@H](O[C@H]3O[C@H](CO)[C@@H](O)[C@H](N)[C@H]3O)[C@H](N)C[C@@H]2N)[C@H](N)C[C@@H]1O` [Tobramycin (free base)] (42.7786 µM), the “fraction of cells in G1 phase” value worked out at 0.469.

In the case of `N#Cc1ccc(C(c2ccc(C#N)cc2)n2cncn2)cc1` [Letrozole] (70.099 µM), the “fraction of cells in G1 phase” value was determined as 0.519.

With `CCn1cc(C(=O)O)c(=O)c2cc(F)c(N3CCNCC3)nc21` [Enoxacin] (62.4364 µM), the “fraction of cells in G1 phase” value is 0.512.

On to `CCOC(=O)C1=C(C)NC(C)=C(C(=O)OCC)C1c1ccccc1/C=C/C(=O)OC(C)(C)C` [Lacidipine] (43.9024 µM), for which the “fraction of cells in G1 phase” value came to 0.516.

As to `COc1ccccc1OCCNCC(O)COc1cccc2[nH]c3ccccc3c12` (stereo not given) [Carvedilol] (49.2022 µM), the “fraction of cells in G1 phase” value came to 0.525.

On to `Nc1ccc(O)c(C(=O)O)c1` [5-aminosalicylic acid] (130.601 µM), for which the “fraction of cells in G1 phase” value was found to be 0.48.

Take `O=C(NCC1CCCCN1)c1cc(OCC(F)(F)F)ccc1OCC(F)(F)F` (stereo not given) [Flecainide] (42.1585 µM): the “fraction of cells in G1 phase” value stood at 0.509.

For `CCOC(=O)/C=C(C)/C=C/C=C(C)/C=C/c1c(C)cc(OC)c(C)c1C` [Etretinate] (56.4185 µM), the “fraction of cells in G1 phase” value was found to be 0.557.

`CCN1CCC[C@H]1CNC(=O)c1c(O)c(Cl)cc(Cl)c1OC` [Raclopride l-tartrate s(-)] (57.5963 µM): the “fraction of cells in G1 phase” value turned out to be 0.521.

In the case of `CN(C)CCc1c[nH]c2ccc(C[C@H]3COC(=O)N3)cc12` [zolmitriptan] (65.9179 µM), the “fraction of cells in G1 phase” value was determined as 0.474.

Take `Cc1ccccc1C(OCCN(C)C)c1ccccc1` (stereo not given) [Orphenadrine citrate] (43.3369 µM): the “fraction of cells in G1 phase” value is 0.522.

On to `CC[C@H](C)C(=O)O[C@H]1C[C@H](O)C=C2C=C[C@H](C)[C@H](CC[C@@H]3C[C@@H](O)CC(=O)O3)[C@H]21` [Pravastatin lactone] (49.1976 µM), for which the “fraction of cells in G1 phase” value stood at 0.451.

As to `CCOC(=O)c1ncn2c1CN(C)C(=O)c1cc(F)ccc1-2` [Flumazenil] (65.9423 µM), the “fraction of cells in G1 phase” value was 0.507.

Take `Nc1nc(=O)n([C@@H]2CS[C@H](CO)O2)cc1F` [Emtricitabine] (80.8899 µM): the “fraction of cells in G1 phase” value was 0.481.

As to `CC(C)NCC(O)COc1cccc2ccccc12` (stereo not given) [Propranolol] (77.1155 µM), the “fraction of cells in G1 phase” value stood at 0.477.

With `N=c1nc(N2CCCCC2)cc(N)n1O` [Minoxidil] (95.5782 µM), the “fraction of cells in G1 phase” value is 0.522.

For `CN(C)CCCN1c2ccccc2CCc2ccccc21` [Imipramine HCl] (71.3225 µM), the “fraction of cells in G1 phase” value stood at 0.524.

For `Cc1ccc(C(=O)c2ccc(CC(=O)O)n2C)cc1` [Tolmetin Na] (77.7328 µM), the “fraction of cells in G1 phase” value was 0.482.

`CC(C)(C)NC(=O)[C@H]1CC[C@H]2[C@@H]3CC[C@H]4NC(=O)C=C[C@]4(C)[C@H]3CC[C@]12C` [Finasteride] (53.6833 µM): the “fraction of cells in G1 phase” value came out at 0.558.
